In PubChem BioAssay (NCATS):
Records with an inconclusive call do not appear. Entries that show only a call come without a potency. Values without a mark were called inactive. Calls of active or inactive are those of the source. The call rests on the fitted dose curve; in most records, active means well fitted inhibition curve with a large enough effect; inconclusive means small, poorly fitted or top-dose-only effect; inactive means no such curve, though single readings can be large or run the other way.

System: Zika virus NS2B-NS3 protease (unlinked complex)
Test: Primary screen GU Rhodamine qHTS for Zika virus inhibitors: Unlinked NS2B-NS3 protease assay (AID 1347159); further: nearly all actives have a fitted effect of over 60% in size
Conditions: Recombinant ZIKV NS2B-NS3 protease, Rhodamine110 substrate fluorescence; series mostly up to 107 µM
How it was run: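 A qHTS format was used, with compound concentrations ranging up to 114 microM. Each compound was preincubated with 25 nM NS2B-NS3 protease, and the substrate was then added at 1.5 microM. Curves were fitted with a 4-parameter Hill model.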

Row | Compound | Potency
1 | CN1CCN(c2ccc(Nc3cc(-c4cccc(-n5ccc6cc(C7CC7)cc(F)c6c5=O)c4CO)cn(C)c3=O)nc2)CC1 | inactive
2 | O=C(NCCN1CCN(c2cccc3c2OCCO3)CC1)c1ccc(F)cc1 | inactive
3 | Cc1ccc(C(=O)Nc2ccc(CN3CCN(C)CC3)c(C(F)(F)F)c2)cc1C#Cc1cnc2[nH]ncc2c1 | inactive
4 | C[C@@H]1O[C@@H](O[C@H]2[C@@H]3C=CO[C@@H](O[C@@H]4O[C@H](CO)[C@@H](O)[C@H](O)[C@H]4O)[C@@H]3[C@@]3(CO)O[C@@H]23)[C@H](O)[C@H](OC(=O)/C=C/c2ccccc2)[C@H]1O | inactive
5 | CCC(=C(c1ccc(OCCN2CCCC2)cc1)c1ccc(OCCN2CCCC2)cc1)c1ccccc1 | inactive

System: Zika virus NS2B-NS3 protease (linked construct)
Test: Primary screen NINDS Rhodamine qHTS for Zika virus inhibitors (AID 1347160); further: nearly all actives have a fitted effect of over 55% in size
Conditions: purified NS2B-NS3 protease, Rhodamine110 substrate fluorescence; series mostly up to 57.1 µM
How it was run: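 Kinetic fluorescence (Ex 480 nm, Em 540 nm) over 15 min with 1.5 microM Rhodamine110 peptide and 25 nM linked protease.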

Row | Compound | Potency | activity change, negative = inhibition
6 | CCN1CCC[C@@H]1CNC(=O)c1ccc2c(c1)NC(=O)c1cccc(C)c1S2 | inactive | –
7 | CC(C)(O)C(=O)N1CCN(c2ccc(C(F)(F)F)c(C3=C(c4c[nH]c5ccccc45)C(=O)NC3=O)c2)CC1 | inactive | –
8 | COc1cc(CCc2cc(NC(=O)c3ccc(N4CC(C)NC(C)C4)cc3)n[nH]2)cc(OC)c1 (stereo not given) | inactive | –
9 | Cc1cc(-c2nc(-c3ccc(OC(F)(F)F)cc3)no2)nn1Cc1ccnc(N2CCN(C3CC3)CC2)c1 | inactive | –
10 | NC(=O)CCCSc1nc(N)nc(-c2c(Cl)cc3c4c(cccc24)COC3)n1 | inactive | –
11 | CCC(C)CNCC(=O)N1CCC2SC=CC2C1COc1cccc(C)c1 (stereo not given) | inactive | –
12 | C=C1CC(=O)C2OC2(C)CC2OC(=O)C(=C)C2C(O)C1OC(=O)/C(C)=C\C (stereo not given) | inactive | –
13 | C[C@@H]1O[C@@H](O[C@H]2[C@@H](OC(=O)[C@]34CCC(C)(C)CC3C3=CCC5[C@@]6(C)C[C@H](O)[C@H](O[C@@H]7O[C@H](CO)[C@@H](O)[C@H](O)[C@H]7O[C@@H]7OC[C@@H](O)[C@H](O)[C@H]7O)[C@@](C)(C(=O)O)C6CC[C@@]5(C)[C@]3(C)CC4)OC[C@H](O)[C@@H]2O)[C@H](O)[C@H](O)[C@H]1O[C@@H]1OC[C@@H](O)[C@H](O)[C@H]1O (stereo not given in full) | – | 21.4% [at 10.7 µM]
14 | NC(=O)c1ccccc1Nc1ccnc(Nc2cccc(O)c2)n1 | inactive | –
15 | O=C(NCCN1CCOCC1)c1cc2c(Oc3ccc(NC(=O)C4(C(=O)Nc5ccc(F)cc5)CC4)cc3)ccnc2[nH]1 | inactive | –
16 | O=C(Nc1ccc(N(Cc2ccsc2)C(=O)Cn2nnc3ccccc32)cc1)C1CC1 | inactive | –
17 | Cc1cc(C)c(-n2cc(C)c3c(Cl)nc(C)nc32)c(C)c1 | inactive | –
18 | C=C1C(=O)O[C@@H]2C[C@H](C)[C@@H]3CC(=O)C(C)=C3C[C@H]12 | inactive | –
19 | COc1ccc([C@H](Cc2ccncc2)c2ccccc2)cc1OC1CCCC1 | inactive | –
20 | Nc1nc2c(cnn2CCCc2ccc(O)cc2)c2nc(-c3ccco3)nn12 | inactive | –
21 | Cc1ccc(NC(=O)N2CCN(c3nc(N)nc4sc(-c5cccnc5)nc34)CC2)cc1 | inactive | –
22 | CCNc1nc(Nc2cc(F)c(C(=O)N3CCOCC3)cc2OC)ncc1C(F)(F)F | inactive | –
23 | O=C(CCl)Nc1cccc(NC2=NS(=O)(=O)c3ccccc32)c1 | inactive | –
24 | COc1ccc(-c2ccc3c(N4CCOCC4C)nc(N4CCOCC4C)nc3n2)cc1CO (stereo not given) | inactive | –
25 | Cc1ccnn1-c1ccc(C(=O)N2CCN(S(=O)(=O)c3ccc(Cl)c(C(F)(F)F)c3)CC2)cc1 | inactive | –
26 | C=C1C(=O)O[C@@H]2/C=C(\C)CC/C=C(\C)CC[C@@H]12 | inactive | –
27 | CC(O)C(C)n1ncn(-c2ccc(N3CCN(c4ccc(OCC5COC(Cn6cncn6)(c6ccc(Cl)cc6Cl)O5)cc4)CC3)cc2)c1=O (stereo not given) | inactive | –
28 | CC(C)(C)c1ccc(NC(=O)N2CCN(c3ncccc3Cl)CC2)cc1 | inactive | –
29 | Clc1ncoc1-c1c[nH]c2ccccc12 | inactive | –
30 | C/C=C/C1=CC2=C(CO1)C(=O)C(C)(OC(=O)c1c(C)cc(O)cc1OC)C(O)C2 (stereo not given) | inactive | –
31 | Cc1csc(N(C(=O)CSc2ccc(-c3ccccc3)nn2)C2CC2)n1 | inactive | –
32 | COc1ccc(C2(N(C)C(=O)c3ccc(NC(=O)c4ccco4)cc3)CCOCC2)cc1 | inactive | –
33 | Nc1ncnc2c1c(-c1ccc(Cl)cc1)nn2-c1cccc(-c2cnnn2Cc2cccc(-c3ccccc3)c2)c1 | inactive | –
34 | O=[N+]([O-])c1ccc(Oc2ccc3c(c2)CCC(c2ccccc2)O3)nc1 (stereo not given) | inactive | –
35 | CC(C)=C[C@@H]1[C@H](CO[C@@H]2O[C@H](CO)[C@@H](O)[C@H](O)[C@H]2O)C1(C)C | inactive | –
